Assay results published in article doi:10.1101/2024.03.05.583629.

Each sequence was assayed against pT7_6His-AlfaTag-ZIF268 (human, UniProt P18146 335-423) (assay: PADIT-seq). Conditions: dsDNA, one strand shown.
Work on “CTCGAGGATATCAAGATCTGGCCTCGGCGTTTTAAGTGGAACCTCTAGCTAGCCGACTCACTATAGGGATAATCGCCCTGAGCAAAGACC” yielded a binding signal of 0.00666 ± 0.106 log2FC.
With “CTCGAGGATATCAAGATCTGGCCTCGGCCTATGGGCGGGAACCTCTAGCTAGCCGACTCACTATAGGGATAATCGCCCTGAGCAAAGACC” the binding signal was 0.0355 ± 0.0969 log2FC.
Work on “CTCGAGGATATCAAGATCTGGCCTCGGCCGCCTAAAAGGAACCTCTAGCTAGCCGACTCACTATAGGGATAATCGCCCTGAGCAAAGACC” yielded a binding signal of 0.0248 ± 0.0968 log2FC.
“CTCGAGGATATCAAGATCTGGCCTCGGCGCTTGGGCGGGAACCTCTAGCTAGCCGACTCACTATAGGGATAATCGCCCTGAGCAAAGACC” was tested, and the binding signal was 0.158 ± 0.0966 log2FC.
With “CTCGAGGATATCAAGATCTGGCCTCGGCTTTTTAGAGGGAACCTCTAGCTAGCCGACTCACTATAGGGATAATCGCCCTGAGCAAAGACC” the binding signal was 0.141 ± 0.108 log2FC.
“CTCGAGGATATCAAGATCTGGCCTCGGCGTCATAAAAGGAACCTCTAGCTAGCCGACTCACTATAGGGATAATCGCCCTGAGCAAAGACC” was tested, and the binding signal was 0.00486 ± 0.0824 log2FC.
In the case of “CTCGAGGATATCAAGATCTGGCCTCGGCGTATGGGCGGGAACCTCTAGCTAGCCGACTCACTATAGGGATAATCGCCCTGAGCAAAGACC”, the binding signal is reported as 0.246 ± 0.0831 log2FC.
With “CTCGAGGATATCAAGATCTGGCCTCGGCGTTTTACCAGGAACCTCTAGCTAGCCGACTCACTATAGGGATAATCGCCCTGAGCAAAGACC” the binding signal was 0.0291 ± 0.0981 log2FC.
“CTCGAGGATATCAAGATCTGGCCTCGGCTCGTGGGCGGGAACCTCTAGCTAGCCGACTCACTATAGGGATAATCGCCCTGAGCAAAGACC” showed a binding signal of 2.74 ± 0.0778 log2FC.
For “CTCGAGGATATCAAGATCTGGCCTCGGCGTTTTATGCGGAACCTCTAGCTAGCCGACTCACTATAGGGATAATCGCCCTGAGCAAAGACC”, the binding signal was 0.0171 ± 0.08 log2FC.
For “CTCGAGGATATCAAGATCTGGCCTCGGCCGCCCATCCGGAACCTCTAGCTAGCCGACTCACTATAGGGATAATCGCCCTGAGCAAAGACC”, the binding signal was 0.00306 ± 0.0965 log2FC.
For “CTCGAGGATATCAAGATCTGGCCTCGGCATTTTACGTGGAACCTCTAGCTAGCCGACTCACTATAGGGATAATCGCCCTGAGCAAAGACC”, the binding signal was 0.139 ± 0.0815 log2FC.
“CTCGAGGATATCAAGATCTGGCCTCGGCGCAGTAAAAGGAACCTCTAGCTAGCCGACTCACTATAGGGATAATCGCCCTGAGCAAAGACC” gave a binding signal of 0.0357 ± 0.0818 log2FC.
“CTCGAGGATATCAAGATCTGGCCTCGGCGCGTTGGCGGGAACCTCTAGCTAGCCGACTCACTATAGGGATAATCGCCCTGAGCAAAGACC” showed a binding signal of 1.75 ± 0.117 log2FC.
“CTCGAGGATATCAAGATCTGGCCTCGGCTTTTTAGTTGGAACCTCTAGCTAGCCGACTCACTATAGGGATAATCGCCCTGAGCAAAGACC” gave a binding signal of 0.189 ± 0.0984 log2FC.
“CTCGAGGATATCAAGATCTGGCCTCGGCGAATTAAAAGGAACCTCTAGCTAGCCGACTCACTATAGGGATAATCGCCCTGAGCAAAGACC” gave a binding signal of 0.0118 ± 0.0724 log2FC.
“CTCGAGGATATCAAGATCTGGCCTCGGCTCCCCACGCGGAACCTCTAGCTAGCCGACTCACTATAGGGATAATCGCCCTGAGCAAAGACC” gave a binding signal of 0.208 ± 0.106 log2FC.
“CTCGAGGATATCAAGATCTGGCCTCGGCCGTTGGGCGGGAACCTCTAGCTAGCCGACTCACTATAGGGATAATCGCCCTGAGCAAAGACC” was tested, and the binding signal was 0.0419 ± 0.0862 log2FC.
For “CTCGAGGATATCAAGATCTGGCCTCGGCATTTTAATCGGAACCTCTAGCTAGCCGACTCACTATAGGGATAATCGCCCTGAGCAAAGACC”, the binding signal was 0.0175 ± 0.09 log2FC.
For “CTCGAGGATATCAAGATCTGGCCTCGGCGCGAAGGCGGGAACCTCTAGCTAGCCGACTCACTATAGGGATAATCGCCCTGAGCAAAGACC”, the binding signal was 0.278 ± 0.0993 log2FC.
“CTCGAGGATATCAAGATCTGGCCTCGGCTGGCTAAAAGGAACCTCTAGCTAGCCGACTCACTATAGGGATAATCGCCCTGAGCAAAGACC” gave a binding signal of 0.0373 ± 0.0882 log2FC.
“CTCGAGGATATCAAGATCTGGCCTCGGCGCATGGGCGGGAACCTCTAGCTAGCCGACTCACTATAGGGATAATCGCCCTGAGCAAAGACC” gave a binding signal of 0.51 ± 0.0916 log2FC.
With “CTCGAGGATATCAAGATCTGGCCTCGGCGAATGGGCGGGAACCTCTAGCTAGCCGACTCACTATAGGGATAATCGCCCTGAGCAAAGACC” the binding signal was 0.0552 ± 0.0878 log2FC.
With “CTCGAGGATATCAAGATCTGGCCTCGGCGTTTTAACAGGAACCTCTAGCTAGCCGACTCACTATAGGGATAATCGCCCTGAGCAAAGACC” the binding signal was 0.0535 ± 0.0797 log2FC.
For “CTCGAGGATATCAAGATCTGGCCTCGGCTGTTGGGCGGGAACCTCTAGCTAGCCGACTCACTATAGGGATAATCGCCCTGAGCAAAGACC”, the binding signal was 0.111 ± 0.0773 log2FC.
“CTCGAGGATATCAAGATCTGGCCTCGGCTAATGGGCGGGAACCTCTAGCTAGCCGACTCACTATAGGGATAATCGCCCTGAGCAAAGACC” gave a binding signal of 0.0526 ± 0.0899 log2FC.
“CTCGAGGATATCAAGATCTGGCCTCGGCAGCCCACGCGGAACCTCTAGCTAGCCGACTCACTATAGGGATAATCGCCCTGAGCAAAGACC” was tested, and the binding signal was 0.806 ± 0.0795 log2FC.
Work on “CTCGAGGATATCAAGATCTGGCCTCGGCGACCCACGCGGAACCTCTAGCTAGCCGACTCACTATAGGGATAATCGCCCTGAGCAAAGACC” yielded a binding signal of 0.214 ± 0.0833 log2FC.
For “CTCGAGGATATCAAGATCTGGCCTCGGCATTTTAGGGGGAACCTCTAGCTAGCCGACTCACTATAGGGATAATCGCCCTGAGCAAAGACC”, the binding signal was 0.0683 ± 0.108 log2FC.
“CTCGAGGATATCAAGATCTGGCCTCGGCATTTGGGCGGGAACCTCTAGCTAGCCGACTCACTATAGGGATAATCGCCCTGAGCAAAGACC” showed a binding signal of 0.125 ± 0.0899 log2FC.
“CTCGAGGATATCAAGATCTGGCCTCGGCAAACTAAAAGGAACCTCTAGCTAGCCGACTCACTATAGGGATAATCGCCCTGAGCAAAGACC” gave a binding signal of 0.0456 ± 0.191 log2FC.
For “CTCGAGGATATCAAGATCTGGCCTCGGCGCGTGGTATGGAACCTCTAGCTAGCCGACTCACTATAGGGATAATCGCCCTGAGCAAAGACC”, the binding signal was 0.45 ± 0.0837 log2FC.
For “CTCGAGGATATCAAGATCTGGCCTCGGCACCGTAAAAGGAACCTCTAGCTAGCCGACTCACTATAGGGATAATCGCCCTGAGCAAAGACC”, the binding signal was 0.0818 ± 0.0804 log2FC.
In the case of “CTCGAGGATATCAAGATCTGGCCTCGGCGCGTGGGTTGGAACCTCTAGCTAGCCGACTCACTATAGGGATAATCGCCCTGAGCAAAGACC”, the binding signal is reported as 2.53 ± 0.0963 log2FC.
“CTCGAGGATATCAAGATCTGGCCTCGGCCTTTTAGAGGGAACCTCTAGCTAGCCGACTCACTATAGGGATAATCGCCCTGAGCAAAGACC” showed a binding signal of 0.0179 ± 0.0928 log2FC.
In the case of “CTCGAGGATATCAAGATCTGGCCTCGGCCTTTTATCGGGAACCTCTAGCTAGCCGACTCACTATAGGGATAATCGCCCTGAGCAAAGACC”, the binding signal is reported as 0.0806 ± 0.0794 log2FC.
Sequence “CTCGAGGATATCAAGATCTGGCCTCGGCGACATAAAAGGAACCTCTAGCTAGCCGACTCACTATAGGGATAATCGCCCTGAGCAAAGACC” has a binding signal of 0.00765 ± 0.0777 log2FC.
In the case of “CTCGAGGATATCAAGATCTGGCCTCGGCGCGACAGCGGGAACCTCTAGCTAGCCGACTCACTATAGGGATAATCGCCCTGAGCAAAGACC”, the binding signal is reported as 0.028 ± 0.102 log2FC.
Sequence “CTCGAGGATATCAAGATCTGGCCTCGGCACGCTAAAAGGAACCTCTAGCTAGCCGACTCACTATAGGGATAATCGCCCTGAGCAAAGACC” has a binding signal of 0.0119 ± 0.0913 log2FC.
